Experimental data as given in PubChem BioAssay.
Unmarked numbers belong to inactive results.

Test: A549 lung cancer cell viability effects, profiling panel, resazurin fluorescence, 24 h, PK04 Diversity Set (AID 1171); note: test concentration not given here
Conditions: higher = more signal, called active from +8 up or from −8 down

| Compound | z-score |
| --- | --- |
| NC(=O)NCC#Cc1ccc2c(c1)[C@]1(C(=O)N2)[C@H](C(=O)N2CCN(c3ncccn3)CC2)[C@H]2C(=O)O[C@H](c3ccccc3)[C@H](c3ccccc3)N2[C@@H]1c1ccc(O)cc1 | -0.292 |
| COc1ccc(C#Cc2ccc3c(c2)[C@]2(C(=O)N3)[C@H](c3ccc(O)cc3)N3[C@H](c4ccccc4)[C@H](c4ccccc4)OC(=O)[C@H]3[C@@H]2C(=O)Nc2nc3ccccc3s2)cc1 | -1.21 |
| COCCCNC(=O)[C@@]1(Sc2ccc(C)cc2)CC(=O)N(C2Cc3ccccc3C2)[C@@H]1c1ccc(CO)cc1 | 0.491 |
| CCC1=C2CN(Cc3ccccc3)[C@@H](C(=O)Cc3ccccc3)C2C=CCC1 (some centres undefined) | 0.822 |
| CCOC(=O)C1=C[C@@H](C(C)(C)C)N(S(=O)(=O)c2ccc(C)cc2)[C@H]1c1cccc2ccccc12 | 0.828 |
| C=CCC(OC(C)=O)[C@@H]1[C@@H](N(Cc2cc3ccccc3o2)C(=O)Cc2ccc(F)cc2)c2cc(OCCCO)ccc2N1C(=O)Cc1ccc2ccccc2c1 (some centres undefined) | 0.0336 |
| COC(=O)[C@@]1(Cc2ccc(OC)cc2)[C@H]2c3cc(C(=O)N4CCCC4)n(CCc4c[nH]c5ccc(OC)cc45)c3C[C@H]2CN1C(=O)c1ccccc1 | -2.3 |
| COC(=O)[C@@]1(Cc2ccc(OC)cc2)[C@H]2c3cc(C(=O)N(C)C)n(Cc4ccc(C)o4)c3C[C@H]2CN1C(=O)c1ccccc1 | -0.21 |
| CC(C)c1ccc(NN2C(C(O)c3ccc(F)cc3)C=CC3C(=O)N(c4ccccc4)C(=O)C32)cc1 (centres undefined) | -0.12 |
